# Test results published in the supplement of paper PMC10338343.
# ± gives the standard deviation. Whole data set: some 6,600 sequences, median “pre-steady-state target cleavage rate” near 0.07, cut for the highest 2% near 0.72. Shown is part of a subset that was picked to be rich in the highest values.
# Test system: MIWI (PIWIL1) piRISC loaded with Kctd7 piRNA (30 nt)
# Test: pre-steady-state target cleavage rate (min^-1); MIWI and MILI are mouse PIWI proteins and EfPiwi is from a freshwater sponge; tags in brackets are library labels; higher = faster piRNA-guided slicing of the target
# Conditions: guide: Kctd7 piRNA 5'p-UGUUAAUCUCUCAGAGAAGGUGACAGUGAU; auxiliary factor: 500 nM mouse GTSF1
# In short: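 Reactions were run for 0–8 or 0–960 min at 33 °C in HEPES–potassium acetate buffer, combining 1 nM active affinity-purified piRISC with one synthetic guide, […] transcribed, DNA-blocked target RNA library and, in some cases, 500 nM GTSF1 partner protein. Sequencing of uncleaved targets followed, with normalisation to depth and to weakly complementary targets. Three trials were pooled, k3 was capped at 0.0001 min^-1, and the pre-steady-state cleavage rate was taken from a burst-and-steady-state fit.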
# 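Also: 1 nM active piRISC with 0.1 nM target library at 33 °C single turnover.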
row,Sequence,pre-steady-state target cleavage rate
1,UAGUGACUCACGUUCUCUGAGAGAUAAACA,0.119 ± 0.022
2,AUCACUGUAACCUUCUCUGAGAGAUUAACA,0.651 ± 0.03
3,UACACAGUCACCAUCUCUGAGAGAUUAACA,0.833 ± 0.045
4,UACCCUGUCACCUUCUCUGAGAGAUUAACA,0.638 ± 0.034
5,UAGACUAGUCACCUUCUCUGAGAGAUUAACA,0.756 ± 0.049
6,UAGACUGUCUCCUUCUCUGAGAGAUUAACA,0.662 ± 0.04
7,UAGUCUGUCACCUUCUCUGAGAGAUUAGACA,0.138 ± 0.041
8,UAGUGAGUCACCUACUCUGAGAGAUUAAGA,0.13 ± 0.021
9,ACCACUGUCACCUUCUCUGAGAGAUUAACA,0.715 ± 0.039
10,AUCACUGUUACCUUCUCUGAGAGAUUAACA,0.553 ± 0.033
11,UAGACACUCACCUUCUCUGAGAGAUUAUGA,0.141 ± 0.031
12,UAGUGUGUCACGUUCUCUGAGAGAAUAACA,0.19 ± 0.037
13,UAGUGACACAGCUUCUCUGAGAGUUUAACA,0.0412 ± 0.0084
14,AUCACUGUCAGGUUCUCUGAGAGAUUAACA,0.653 ± 0.043
15,UAGUGACACACCAUUCUCUGAGAGAUUAACA,0.245 ± 0.022
16,UAGAGUGUCACCUUCUCUGAGAGAUAAACA,0.362 ± 0.038
17,UAGUGACAGACCUUCACUGAGAGAUAAACA,0.0224 ± 0.007
18,UAGACUGUCAACUUCUCUGAGAGAUUAACA,0.726 ± 0.049
19,UUCAUCUGUCACCUUCUCUGAGAGAUUAACA,0.706 ± 0.03
20,UUCACUGUCAGGUUCUCUGAGAGAUUAUGA,0.0127 ± 0.003
21,UAGUGACUCACCUUGUCUGUGAGAUUAACA,0.0416 ± 0.0061
22,UAGUGUGUCACCUUCUCUGAGAGUUUAUCA,0.232 ± 0.056
23,UACACUGUCACGUUCUCUGUGAGAUUAACA,0.233 ± 0.014
24,UUCACGUCACCUUCUCUGAGAGAUUAACA,0.702 ± 0.03
25,UACACAGUCACGUUCUCUGAGAGAUUAACA,0.679 ± 0.035

row,Sequence,pre-steady-state target cleavage rate
1,UUACACUGUCACCUUCUCUGAGAGAUUAACA,0.769 ± 0.044
2,AUCACUGUACCUUCUCUGAGAGAUUAACA,0.769 ± 0.051
3,AUCACUGUACACCUUCUCUGAGAGAUUAACA,0.8 ± 0.055
4,UAGUGAGUCAGCUUCUCUGAGAGAAUAACA,0.199 ± 0.032
5,UAGACUGUCACCUUCUCUGAGAGAUUAAUA,0.414 ± 0.035
6,UUGACUGUCACCAUCUCUGAGAGAUUAACA,0.756 ± 0.044
7,UACACUGUCGACCUUCUCUGAGAGAUUAACA,0.229 ± 0.026
8,AUCACUGUCACUCUUCUCUGAGAGAUUAACA,0.53 ± 0.035
9,UACUACUGUCACCUUCUCUGAGAGAUUAACA,0.694 ± 0.032
10,UUCACUGUCACGUUCUCUGAGAGAUUAACA,0.681 ± 0.035
11,UUCACUGCCACCUUCUCUGAGAGAUUAACA,0.611 ± 0.023
12,AUCAUCUGUCACCUUCUCUGAGAGAUUAACA,0.74 ± 0.035
13,UAGACUGUCACCUUCUCUGAGAGAUUUACA,0.369 ± 0.049
14,UAGUCUGUCACCUUGCUCUGAGAGAUUAACA,0.47 ± 0.081
15,UUCACUGUCAGCUUCUCUGAGAGAUUAUCA,0.24 ± 0.027
16,UACACUGGUCACCUUCUCUGAGAGAUUAACA,0.676 ± 0.038
17,AUCACGUGUCACCUUCUCUGAGAGAUUAACA,0.63 ± 0.03
18,UAGACUGUCACCAUCUCUGAGAGAUUAACA,0.741 ± 0.052
19,UAGACUGUCACCUUCUCUGAGAGAUUAACCA,0.648 ± 0.054
20,UUCUCUGUCACCUUCUCUGAGAGAUUAACA,0.585 ± 0.031
21,UACACUGUACACCUUCUCUGAGAGAUUAACA,0.623 ± 0.03
22,AUGCACUGUCACCUUCUCUGAGAGAUUAACA,0.775 ± 0.056
23,UACACUGUCAACCUUCUCUGAGAGAUUAACA,0.193 ± 0.016
24,UAGUGACUCACCUUCUUUGAGAGAUUAACA,0.196 ± 0.021
25,UACACUGUCACCUUCUCCUGAGAGAUUAACA,0.115 ± 0.043

row,Sequence,pre-steady-state target cleavage rate
1,AUCACUUGUCACCUUCUCUGAGAGAUUAACA,0.754 ± 0.12
2,UUCACUGUCACCUUCUCUGAGGGAUUAACA,0.51 ± 0.024
3,UACACUGAGACCUUCUCUGAGAGAUUAUGA,0.0374 ± 0.015
4,UAGUGAGUCACCUUCUCUGAGAGUAUAUGA,0.0298 ± 0.012
5,UUCUCUGUCACCUUCUCUGAGAGUUUAACA,0.517 ± 0.07
6,UACACUGUCACCUUGUCUGAGAGAUUUACA,0.989 ± 0.19
7,UACACUGUCACCUUCUCUCUGAGAUUAACA,0.0197 ± 0.0062
8,AAGACUGUCACCUUCUCUGAGAGAUUAAGA,0.238 ± 0.037
9,UACACUGUCUGCUUCUCUGAGAGAUUAACA,0.708 ± 0.043
10,UAGUGACACACCUUCUCUGAUAGAUUAACA,0.714 ± 0.054
11,UUGACUGUCACCUUCUCUGUGAGAUUAACA,0.267 ± 0.011
12,UUCACUGUCACCUUCUCUGAGAGAAAAUGA,0.0429 ± 0.015
13,UUCACUGUCACGCUUCUCUGAGAGAUUAACA,0.51 ± 0.02
14,UAGUCUGUCACCAUCUCUGAGAGAUUAAGA,0.0769 ± 0.013
15,UAGUGAGUCACCUUCACUGAGAGAUUUACA,0.203 ± 0.036
16,UAGACUGUCAGCUUCUCUGAGAGAUUAACA,0.753 ± 0.05
17,UUCACUGUGACGUUCUCUGAGAGAUUAACA,0.59 ± 0.026
18,UUCACUGGCACCUUCUCUGAGAGAUUAACA,0.728 ± 0.15
19,UAGUGUGUCAGCUUCUCUGAGAGAUUAAGA,0.0938 ± 0.015
20,UACACAGUCACCUUCUCUGAGAGAUUAACA,0.589 ± 0.038
21,UAGUGAGACACCUUCUCUGAGAGAUUAAGA,0.0909 ± 0.019
22,UUCACUCUCACCUUCUCUGAGAGAUUAACA,0.54 ± 0.028
23,UACACUGUCACCUUCUCUGAGUGAUUUACA,0.0176 ± 0.0081
24,UAGAAUGUCACCUUCUCUGAGAGAUUAACA,0.652 ± 0.038
